From PubChem
RXFP1 antag: RXFP1 (human) relaxin receptor antagonism. HEK293-RXFP1, relaxin-stimulated cAMP HTRF, 30 min; active compounds read low. Q9HBX9. AID 1259400. 350,000 tested, 0.59% active. activity change, negative = inhibition, % at 57.5 µM;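 active = activity change of -60% or lower, but not beyond a set lower limit; inconclusive = change between -60% and -40%, or beyond the set limit; inactive = change above -40%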
RXFP1 ag: RXFP1 (human) receptor agonism; Q9HBX9; HEK293T-RXFP1 cAMP TR-FRET, 30 min; response scale: percent of porcine relaxin response, buffer zero; Potency, µM (doses to about 57.5 µM), hits mostly activators; 370,000 tested, 0.3% active; AID 2676; note: nearly all actives have a fitted effect of over 60% in size
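HEK293 cells stably expressing RXFP1, treated 30 min at 37C with compounds plus PDE4 inhibitor Ro 20174; cAMP measured by HTRF TR-FRET. Normalized to buffer and 29 nM porcine relaxin; EC50 by Hill fit.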
PTHR1 ag: PTHR1 (human) receptor agonism; HEK293 GP2 PTHR1 cells, GloSensor cAMP luminescence, 1 h; 410,000 tested, 0.075% active; AID 743266; Potency, µM (highest dose often 115 µM), most hits filed as activators; note: nearly all actives have a fitted effect of over 55% in size
Target sequence (Q03431 whole entry, looked up): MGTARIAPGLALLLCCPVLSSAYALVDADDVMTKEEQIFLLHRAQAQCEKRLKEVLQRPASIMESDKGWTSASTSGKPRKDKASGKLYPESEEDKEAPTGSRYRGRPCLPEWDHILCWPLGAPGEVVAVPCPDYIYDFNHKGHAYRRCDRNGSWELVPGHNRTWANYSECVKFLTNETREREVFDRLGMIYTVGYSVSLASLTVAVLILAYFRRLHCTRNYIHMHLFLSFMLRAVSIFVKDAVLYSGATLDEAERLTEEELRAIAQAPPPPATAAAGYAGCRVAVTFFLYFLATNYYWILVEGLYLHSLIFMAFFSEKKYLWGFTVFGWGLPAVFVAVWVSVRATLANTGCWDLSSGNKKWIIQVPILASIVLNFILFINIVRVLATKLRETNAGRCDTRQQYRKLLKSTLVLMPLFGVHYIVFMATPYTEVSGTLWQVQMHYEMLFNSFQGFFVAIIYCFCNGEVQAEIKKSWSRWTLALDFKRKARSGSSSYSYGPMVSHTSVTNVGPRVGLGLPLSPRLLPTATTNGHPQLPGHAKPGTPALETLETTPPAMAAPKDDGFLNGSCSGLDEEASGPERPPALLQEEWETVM
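HEK-293-derived GP2 cells expressing PTHR1 and a GloSensor cAMP reporter, 3,000/well, plated overnight, given luciferin plus IBMX (each 0.5 mM as added) for 1 h at 37 °C, then compound for 1 h at 37 °C. Luminescence was read after 15 min at room temperature.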
gsp ag: gsp mutant agonism; Potency, µM (titrated, usually from 76.9 µM), hits mostly activators; gsp mutant cells, cAMP HTRF, 30 min; 340,000 tested, 0.13% active; active = well fitted activation curve with a large enough effect; inconclusive = small, poorly fitted or top-dose-only effect, or another doubt; inactive = no such curve, though single readings can be large or run the other way; cell line not stated here;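 note: phosphodiesterase inhibitor Ro 20-1724 added with compounds to block cAMP breakdown; nearly all actives have a fitted effect of over 60% in size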
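Cells stably selected in G418 were plated at 2000/well, grown 16-24 hr, then given compounds in DMSO with the PDE inhibitor […] (300 uM solution added) for 30 min at 37C; cAMP was read by HTRF.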
gsp antagonist: gsp mutant antagonism; gsp-mutant cells, cAMP HTRF, 30 min; Potency, µM (highest dose often 76.9 µM), hits mostly inhibitors; 340,000 tested, 0.4% active; AID 624288; calls by dose curve; cell line not stated here;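 note: intracellular cAMP measured with PDE inhibitor Ro 20-1724 present during compound exposure; nearly all actives have a fitted effect of over 65% in size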
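Measurement of cellular cAMP by homogeneous time-resolved fluorescence following a 30 min compound exposure at 37C. The PDE inhibitor […] was present throughout; the assay buffer was DPBS with 0.05% BSA and 0.005% Tween 20.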
Large screens that a line does not name were inactive; ! = a repeat was not active. A selection: hits, their analogues and other compounds. The true share with any hit is near 1%. Unless noted, calls come from the whole dose curve; as a rule, active = well fitted curve in the direction sought with a large enough effect; inconclusive = small, poorly fitted or top-dose-only effect, or another doubt; inactive = no such curve, though single readings can be large; an effect the other way counts as inactive or inconclusive.

COc1cc(CCNc2ccc3nnc(-c4ccccc4)n3n2)cc(OC)c1OC	none (no result: RXFP1 antag)
CSc1nc2ccccc2n1Cc1c(Cl)cccc1Cl	gsp antagonist 40µM
COc1ccccc1/C=C/c1nc(C#N)c(N2CCCCCC2)o1	none (no result: gsp ag, gsp antagonist)
CCOC(=O)c1c(-c2ccccc2)csc1NC(=O)c1cc(-c2cccc(OC)c2)on1	PTHR1 ag 40µM (no result: gsp ag, gsp antagonist)
Cc1ccc(C(=O)Nc2nc(=O)n(C(=O)CC(C)C)s2)cc1	none
O=[N+]([O-])c1cc(Cc2ccccc2)cc(C=Nc2ccc(N3CCOCC3)cc2)c1O	RXFP1 antag -75
CCC(Oc1ccccc1)C(=O)Nc1ccccc1N1CCCC1 (centres undefined)	gsp ag inconclusive
CC(C)(C)C(=O)N1CCN(c2ccc(NC(=O)c3ccco3)cc2)CC1	RXFP1 antag -82.8
Oc1c(C(c2ccc(Cl)cc2Cl)N2CCN(Cc3ccccc3)CC2)sc2nc(-c3ccco3)nn12 (centres undefined)	none (no result: gsp ag, gsp antagonist)
N#Cc1cc2c(=O)n3ccccc3nc2n(CCN2CCOCC2)c1=O	none (no result: RXFP1 antag, PTHR1 ag, gsp ag, gsp antagonist)
COc1ccc(C(C)C)cc1S(=O)(=O)NCCCn1ccnc1	RXFP1 antag -63
Nc1nonc1-n1nnc(C(=O)N/N=C/c2cccc(Cl)c2)c1-c1cccs1	gsp antagonist 39.8µM
CC(=O)n1cc([C@@H]2C=C(C(=O)N3CCN(Cc4ccc5c(c4)OCO5)CC3)O[C@H](OCCCCO)C2)c2ccccc21	none (no result: RXFP1 antag, gsp ag)
COc1ccc(NC(C)=O)cc1NC(=O)C1(c2cccs2)CCOCC1	none (no result: gsp ag, gsp antagonist)
COc1cccc(C(=O)N2c3nc(-c4ccco4)nn3C3(CCCCC3)[C@@H]3CCCC[C@@H]32)c1	RXFP1 antag -65 (no result: gsp ag, gsp antagonist)
O=[N+]([O-])c1c(Nc2cccc(O)c2)cc(Cl)c2nonc12	RXFP1 antag inconclusive, gsp antagonist 35µM
O=C(O)c1cc(NC(=O)c2ccc3c(c2)C(=O)N(Cc2cccnc2)C3=O)cc(C(=O)O)c1	none
O=C(c1ccc(N2CCCC2)c([N+](=O)[O-])c1)N1CCN(S(=O)(=O)c2ccc(Cl)cc2)CC1	RXFP1 antag -64
O=C(CCc1ccccc1Cl)NC1CCCN(c2ccc(C(F)(F)F)cn2)C1 (centres undefined)	PTHR1 ag inconclusive
O=C(CCn1c(=O)[nH]c2ccccc2c1=O)N1CC=C(c2ccccc2)CC1	none
COc1ccccc1NC(=O)c1ccccc1Oc1ccccc1	gsp antagonist 5.6µM
Cc1ccc(-c2cc(C(=O)N(C)Cc3cnn(C)c3C)c3cc(Br)ccc3n2)cc1	gsp ag inconclusive, gsp antagonist inconclusive
Cc1ccc(C(C)C)c(OCC(=O)Nc2nc3c(s2)CCCC3)c1	RXFP1 antag -85 (no result: gsp ag, gsp antagonist)
CC(C)Cn1c(N)c(C(=O)COC(=O)[C@@H]2CCCN2C(=O)c2cccs2)c(=O)n(C)c1=O	gsp ag 13µM
Cc1cc(-c2c(C)[nH]n(-c3ccc(Cl)cc3)c2=O)n[nH]1	gsp antagonist 40µM
Cc1ccc(N=C2NC(=O)/C(=C/c3cccs3)S2)cc1C	RXFP1 antag -77, gsp ag inconclusive
COC(=O)c1cccc(Oc2nc3c(c(=O)n(C)c(=O)n3C)n2Cc2ccc(C)cc2)c1	gsp ag 7.9µM (no result: RXFP1 ag)
Cc1ccccc1Nc1n[nH]c(=S)s1	none (no result: RXFP1 ag, gsp antagonist)
COc1ccccc1-c1nnc(C2CCN(C(=O)c3cccc(C)c3)CC2)o1	none (no result: gsp ag, gsp antagonist)
Cc1cccc(CS(=O)(=O)c2ncc(Cl)c(C(=O)Nc3c(C)cccc3C)n2)c1	RXFP1 antag -96
CC(=Cc1ccccc1)C(=O)c1ccccc1	none (no result: RXFP1 ag, gsp antagonist)
COc1cc(/C=N/NC(=O)c2nnn(-c3nonc3N)c2C(C)C)ccc1OCc1ccccc1	gsp antagonist 25.1µM
CCOC(=O)C1=C(N)Oc2ccc3ccccc3c2C1c1cccnc1 (centres undefined)	gsp antagonist 32µM
N/C(=N\OC(=O)COc1ccccc1)c1cccnc1	none
COc1ccc(CCC(=O)NCc2ccc3c(c2)CCN3C(=O)c2ccc(Cl)cc2)cc1	none (no result: gsp ag, gsp antagonist)
C#CCOCCOCCOCCNc1nc(N2CCN(C(=O)CCCCCCCCCCNC(=O)Cn3cc(C[C@@H](C)O)nn3)CC2)nc(N2CCN(C(=O)CCCCCCCCCCNC(=O)[C@H](CCCCN)n3cc(C[C@@H](C)CC)nn3)CC2)n1	PTHR1 ag 18µM (no result: RXFP1 antag, gsp ag)
CC(C)(C)C1CCc2c(sc(NC(=O)C3CC=CCC3C(=O)O)c2C#N)C1 (centres undefined)	gsp antagonist 40µM
Cn1cc(/C=C2\SC(=O)N(c3ccccc3)C2=O)c2ccccc21	gsp antagonist 45µM
O=C(C=Cc1ccccn1)c1ccccc1	RXFP1 antag -65 (no result: RXFP1 ag)
CCOC(=O)c1sc(NC(=O)CCC(=O)O)nc1C	RXFP1 antag -85, gsp ag inconclusive
CN(C)c1ccc(NC(=O)Cn2c(SCc3ccc(F)cc3)nc3ccncc32)cc1	none (no result: RXFP1 antag, gsp ag, gsp antagonist)
COc1ccc(-c2noc(CSc3nnc(Cc4ccccc4)n3-c3ccc(F)cc3)n2)cc1	none (no result: RXFP1 antag, gsp ag, gsp antagonist)
CCCOc1cccc(-c2cc(C(=O)NNC(=S)NCC)c3ccccc3n2)c1	gsp antagonist 35µM
N/C(=N\OC(=O)COc1ccc2ccccc2c1Br)c1cccnc1	RXFP1 ag 16µM (no result: RXFP1 antag, PTHR1 ag, gsp ag, gsp antagonist)
CC(C)c1ccc(NC(=O)Cn2cc(S(=O)(=O)Cc3cccc(Cl)c3)c3ccccc32)cc1	none (no result: gsp ag, gsp antagonist)
CCS(=O)(=O)c1oc(-c2ccc(F)cc2)nc1S(=O)(=O)c1ccc(Br)cc1	RXFP1 antag -102 (no result: gsp ag, gsp antagonist)
COC(=O)c1c(C)[nH]c(C(=O)C(C)OC(=O)C2CC(=O)N(c3ccc(C)cc3)C2)c1C (centres undefined)	gsp antagonist 40µM
Cc1[nH]c2ccccc2c1SCCNC(=O)c1ccc(Br)o1	RXFP1 antag -82
NC(=S)c1cc2ccc(O)cc2oc1=O	RXFP1 ag 13µM, gsp ag 2.5µM (no result: RXFP1 antag)
O=C1C(F)=CC(COC(c2ccccc2)(c2ccccc2)c2ccccc2)OC1n1cc(F)c(=O)[nH]c1=O (centres undefined)	RXFP1 antag -84 (no result: RXFP1 ag)
Cc1ccc(-c2nnc(N3CCN(S(C)(=O)=O)CC3)c3ccccc23)cc1	none
Cc1ccc(S(=O)(=O)c2nc(-c3ccccc3F)oc2N2CCCCC2)cc1	none (no result: gsp ag, gsp antagonist)
Cc1cc(=O)nc2c3ccccc3n(C(C)C(=O)NCCN3CCOCC3)n12 (centres undefined)	none
CCOC(=O)c1sc(SCC(=O)Nc2ccc(N(C)C)cc2)nc1N	gsp antagonist 28µM
O=C(COC(=O)c1ccc(Cl)cc1)NC(=O)NC1CCCC1	none
Cc1cc(N2CCN(S(=O)(=O)c3ccc(Cl)c(Cl)c3)CC2)c2ccccc2n1	none
CC(C)Cn1c(SCC(=O)NC(=O)NC2CCCC2)nc2ccccc21	RXFP1 antag -66, gsp antagonist inconclusive
OC1(c2ccc(Cl)cc2)CCNCC1	none (no result: RXFP1 ag, PTHR1 ag, gsp ag, gsp antagonist)
CC(C)(Oc1ccc(Cl)cc1)C(=O)OCCCOC(=O)C(C)(C)Oc1ccc(Cl)cc1	none (no result: RXFP1 ag, PTHR1 ag, gsp ag, gsp antagonist)
